Data reported in PubChem BioAssay AID1347430 (National Center for Advancing Translational Sciences (NCATS), 2020).
The whole screen tested about 91,000 compounds, of which about 130 (0.14%) were called active. Inconclusive results (about 3%) are left out. The sample holds actives, similar compounds and a random draw of the others, so the mix is not that of the screen. Values without a mark were called inactive. Calls follow the shape of the dose curve; as a rule, active = well fitted inhibition curve with a large enough effect; inconclusive = small, poorly fitted or top-dose-only effect; inactive = flat fitted curve, though single readings scatter.

Test system: Uracil-DNA glycosylase
Assay: Primary qHTS assay for inhibitors of Activation Induced Cytidine Deaminase (AID): UDG Counterscreen signal; also: nearly all actives have a fitted effect of over 65% in size
Conditions: FRET deamination/UDG coupled assay, UDG read, 4 h; series mostly up to 115 µM; activity change, negative = inhibition: at the top concentration
Description: Assay Provider (PI) Patricia Gearhart Ph.D.
National Institute on Aging
National Institute of Health (NIH), Bethesda, MD
Assay Provider (PI) Rahul Kohli Ph.D.
Perelman School of Medicine
University of Pennsylvania, Philadelphia, PA
Activation-Induced Deaminase (AID) is a cytosine deaminase which converts cytosine into uracil within stretches of ssDNA. The presence of uracil in DNA initiates a cascade of mutagenic DNA repair to introduce point mutations and DNA double strand breaks. Specific targeting of AID to the immunoglobulin heavy chain loci (Igh) promotes mutagenesis in the antibody variable region for somatic hypermutation (SHM) or switch regions leading to class switch recombination (CSR). However, AID also plays a role in accumulating unnecessary mutations across the genome. Mis-targeting of AID results in the initiation of tumor development and leads to greater drug resistance among cancer cells when continually expressed. To identify an AID inhibitor, a small molecule library will be screened in collaboration with NCATS core facility at NIH. To confirm biological function, inhibitors will be examined in an in vitro murine B-cell activation assay and subsequent secondary validation screens. Top molecules will be further screened to identify inhibitory efficacy against a wild type primary splenocytes assay. Using these approaches, we hope to identify a small molecule with great efficacy and low toxicity for use as a molecular probe to further characterize AID's intricacies, or even as a therapeutic.
A FRET based analysis of cytosine deamination, was developed to identify potential inhibitors of AID catalytic activity. This screen has two signal output, Read 1 evaluates the AID inhibition response. The second readout (Read 2) evaluates UDG response and is uses as a counterscreen to exclude false positive inhibitors. Inhibition in AID and inactivity in the UDG signal is the desired outcome for this assay.
SEQUENCE No. (e.g., 1, 2, 3, etc.); […] (e.g., Cells, Incubation, Reagent, etc.); VALUE; DESCRIPTION
1a; Reagent; 3 uL; [4/3x] 1 uM AID/2.67 U/mL UDG
1b; Reagent; 3 uL; 2 U/mL UDG
1c; Reagent; 3 uL; 1 uM AID
2a; Compound; 46 nL; Follow-up plates (0.64 uM - 10 mM)
2b; Control; 46 nL; ATA ([…] - 10 mM)
3; Time; 10 min; incubation at room temperature
5; Time; 4 hr; incubation at room temperature
6; Reagent; 4 uL; [2x] 250 mM NaOH
7; Time; 15 sec; centrifuge at 1000 rpm
8; Time; 30 min; incubation at room temperature
9a; Detection; fluorescence (Read 1: AID); EnVision (PerkinElmer) plate reader, 540 excitation and 590 emission filters
9b; Detection; fluorescence (Read 2: UDG); EnVision (PerkinElmer) plate reader, 560 excitation and 665 emission filters
NOTES (numbers refer to sequence above)
1a; Reagents were dispensed in a medium-binding black solid-bottom Greiner plates (789176F) using a BioRptr liquid dispenser. Dispense 3 uL of [4/3x] 1 uM AID (provided by Kohli lab) and [4/3x] 2 U/mL UDG (NEB M0280L) into columns 1, 2, 5 to 48.
1b; Dispense 3 uL of [4/3x] 2 U/mL UDG into column 3.
1c; Dispense 3 uL of [4/3x] 1 uM AID into column 4.
2a; Compound (7-points [uM] (0.64; 3.2; 16; 80; 400; 2,000; 10,000; 20,000) double pin-transferred (Dip Factor = 2) using the Kalypsys (Wako USA) pintool equipped with a 1536 pinhead for a final concentration range of 7.32 nM - 114 uM.
2b; 10 mM Aurintricarboxylic Acid (Sigma A1895) (ATA, 8-point, n = 2, 1:2.5 dilution in column 2) double pin-transferred (Dip Factor = 2) using the Kalypsys (Wako USA) pintool equipped with a 1536 pinhead for a [final] range of 186 nM - 114 uM.
3; Room temperature incubation.
4; Dispense 1 uL of substrate mixture from the Kohli lab [4x] […] DJC20 and [4x] 250 nM DJC23 into columns 1 to 48 .
5; Room temperature incubation.
6; Dispense 4 uL of substrate mixture [2x] 250 mM NaOH into columns 1 to 48.
7; Centrifugation step to remove bubbles.
8; Room temperature incubation
9a; Fluorescence signal (column label AID) was read using the EnVision plate reader. […]
% is scaled to controls: 0 for no effect and ±100 for the full control effect; potency is read from the fitted curve at half-maximal effect.

SMILES | activity change, negative = inhibition | Potency
COc1ccc(Cl)cc1COc1ccccc1C#N | -8.12% | 
CCOC(=O)c1cc(-c2ccc(S(=O)(=O)N3CCN(c4cc(Cl)ccc4C)CC3)s2)on1 | -3.8% | 
COc1cc(CNC(=O)C(C)Oc2ccccc2)ccn1 (stereo not given) | 2.82% | 
COc1ccccc1Cc1nc2ccccc2nc1SCC(=O)N1CCCc2ccccc21 |  | 89.1 µM (active)
N#C/C(=C/c1ccccc1OC(F)F)c1nc2cc(C(F)(F)F)ccc2s1 | -13.5% | 
Cc1cccc(NS(=O)(=O)c2ccc(C)c(C(=O)NCC(c3ccccc3)N(C)C)c2)c1 (stereo not given) | 3.49% | 
O=C(O)C(Sc1ccc2ccccc2n1)c1ccccc1 (stereo not given) | 6.61% | 
CCC(Sc1nc2nccnc2c(=O)n1Cc1ccc(OC)cc1)C(=O)NCc1ccc(C)cc1 (stereo not given) | 6.72% | 
CCc1nn2c(=O)cc(CN3CCCCC3C)nc2s1 (stereo not given) | -6.52% | 
CN(Cc1ccc(C(C)(C)C)cc1)C(=O)C1CCN(C(=O)/C=C/c2ccccc2)CC1 | 1.65% | 
O=C(CSc1ncnc2ccccc12)Nc1ccc(Cl)c(C(F)(F)F)c1 | -1.99% | 
CNc1c(NC(=O)Nc2ccccc2F)c(=O)oc2ccccc12 | 35.6% | 
Cc1cc(C)c2c(c1)/C(=N/Nc1nc3ccccc3[nH]1)CCC2 | -5.03% | 
O=C(CCC1CCCCC1)Nc1cccc(F)c1 | -0.33% | 
C/C(=N\NC(=O)C1CC1c1ccccc1)c1ccc(C)c(C)c1 (stereo not given) | 4.65% | 
COc1cccc2cc(/C=C(/C#N)c3nc4ccccc4[nH]3)oc12 | 2.17% | 
Cn1nc(C(=O)OCC(=O)N(Cc2ccccc2)C(C)(C)C)c2ccccc2c1=O | -7.83% | 
COc1cc(Br)cc2cc(-c3nc(-c4nonc4N)no3)c(=O)oc12 | -7.39% | 
CC(C)CNC(=O)CSc1nnc(COc2ccccc2Cl)o1 | -6.81% | 
CC(C)c1cccc(C(C)C)c1-n1ccnc1 | 0.0082% | 
Cc1c(-c2ccccc2)[o+]c2ccccc2c1C#Cc1ccccc1 | -12.2% | 
COc1ccc(NC(NC(=O)C(C)C)C(Cl)(Cl)Cl)cc1 (stereo not given) | -4.93% | 

SMILES | activity change, negative = inhibition | Potency
COc1cccc(NC(=O)C2(C#N)CCCC2)c1 | -4.53% | 
C/C=C/Cn1c(=O)c2c(nc(-n3nc(C)cc3C)n2CC)n(C)c1=O | -7.1% | 
Cc1cccc(N(CCC(N)=O)C(=O)c2ccc(C#N)cc2)c1 | -1.04% | 
CCCc1c(C(=O)OCC)nnc2c(-c3ccc(Cl)cc3)c(C)nn12 | 2.06% | 
C=CCn1c(SC(C)C(=O)OC)nc2c1c(=O)[nH]c(=O)n2C (stereo not given) | -1.33% | 
O=S(=O)(Cc1nnnn1-c1ccccc1)c1ccccc1 | 5.04% | 
Cc1ccc(-n2c(SCC(=O)Nc3cccc(F)c3)nc3c(=O)[nH]cnc32)cc1 | 3.06% | 
NCCOc1cccc(C(F)(F)F)c1 | 2.57% | 
CCOC(=O)c1noc2nc(C)nc(Nc3ccc(CC)cc3)c12 | -1.12% | 
CNC(=O)C1CCN(Cc2csc(-c3ccc(C(F)(F)F)cc3)n2)CC1 | -2.96% | 
Cc1csc(CNC(=O)c2cnccn2)n1 | -1.93% | 
CCCCCCCc1ccc(-c2ccc(OC)cc2)nc1 | 9.76% | 
Cc1[nH]c2ccccc2c1C(=O)C(C)Sc1nnnn1C1CCCC1 (stereo not given) | -0.262% | 
Fc1ccc(NCC23CC4CC(CC(C4)C2)C3)cc1 | -2.91% | 
CCN(Cc1cccs1)C(=O)CC1CC2CCC1C2 (stereo not given) | 8.6% | 
CCCCCn1nc(C(=O)Nc2nccs2)c2ccccc2c1=O | -2.82% | 
Nc1ccc(C(=O)O)cn1 | -0.258% | 
CCc1c(C)sc(NC(=O)c2cccc3ccccc23)c1C#N | -6.9% | 
CCN(CC)C(=O)CNC(=O)c1cc2ccccc2c(OC)n1 | -7.51% | 
Oc1ccc(Cl)cc1C=NCc1ccc(F)cc1Cl | 5.13% | 
CCN(CC)S(=O)(=O)c1cc(NC(=O)c2n[nH]c3ccccc23)ccc1C | 8.71% | 
CCCCNC(=O)CCc1c[nH]c2ccccc12 | -1.33% | 

SMILES | activity change, negative = inhibition | Potency
COc1ccc(CN(Cc2cc(=O)oc3cc(C)c(C)cc23)C2CC2)cc1 | -3.27% | 
Cc1ccc(NC(=O)c2ccc(Cl)cc2N2CCCC2=O)cc1 | 1.04% | 
COc1ccc(-c2nc3ccccc3o2)cc1NC(=O)c1ccc(Cl)cc1 | 5.28% | 
CC(C)(C)c1nc2cc(NC(=O)c3ccc[nH]c3=O)ccc2o1 | -7.52% | 
Cc1cc(C(=O)O)cc(S(=O)(=O)Nc2ccc(Cl)c3cccnc23)c1C | 2.05% | 
CCNc1nc(-c2cccs2)nc2ccccc12 | 7.12% | 
CC(C)(C(=O)Nc1ccc(F)c(NC(=O)C2CC2)c1)c1ccccc1 | 8.51% | 
COC(=O)c1c(C)[nH]c(C(=O)CSc2nncs2)c1C | 2.52% | 
CC(C)(C)C(=O)NCC(=O)O | -1.68% | 
O=C(CCc1c[nH]c2ccccc12)N1CC=C(c2ccccc2)CC1 | -12.6% | 
O=C(Nc1ccc2nc(SCC(=O)N3CCCc4ccccc43)sc2c1)c1ccc(F)cc1 |  | inactive
O=C(O)c1ccc(CSc2cccc(Cl)c2)cc1 | -2.1% | 
NS(=O)(=O)c1ccc(CCNc2ncnc3c2cnn3-c2ccccc2Cl)cc1 | -2.13% | 
O=C(c1ccc2c(c1)N(Cc1ccccc1)C(=O)c1ccccc1S2=O)N1CCC2(CC1)OCCO2 (stereo not given) | 1.58% | 
COc1ccc(CCN2CNc3c(c(=O)[nH]c(=O)n3-c3ccccc3Cl)C2)cc1OC | 0.816% | 
CCOc1cc(C#N)ccc1OC(C)C(=O)c1ccc(OC)cc1 (stereo not given) | -1.24% | 
CC(=O)c1c(C)[nH]c(C(=O)OCC(=O)Nc2ccc(Br)c(C)c2)c1C | 6.68% | 
CN(/C=C/[N+](=O)[O-])c1ccccc1 | 3.38% | 
Cc1ccc(CNC(=O)c2ccc(=O)[nH]c2)s1 | -0.737% | 
Cc1[nH]c2ccccc2c1/C=N/c1sc2c(c1C#N)CCC(C)C2 (stereo not given) | 3.48% | 
COc1ccc(NS(=O)(=O)c2cc3c4c(c2)CC(=O)N4CCC3)cc1Cl |  | 89.1 µM (active)
